Results published in PubChem BioAssay.
Values without a mark were called inactive. The source made the active and inactive calls.

Test: PSAC antagonists in infected red cells, primary screen, cell-based, P. falciparum Indochina, OD700, 2 h (AID 1155);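 further: lysis reports solute entry through the parasite surface anion channel PSAC; channel blockers reduce lysis of infected cells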
Details: P. falciparum Indochina infected erythrocytes, osmotic lysis OD700; higher = more signal, called active from +8 up or from −8 down

| SMILES | z-score |
| --- | --- |
| COc1ccc(C(=O)O[C@H]2CC[C@]3(C)C4=C(CCC3C2(C)C)[C@]2(C)CC[C@H]([C@H](C)CCCC(C)C)[C@@]2(C)CC4)cc1 (stereo not given in full) | -0.787 |
| COc1ccc(C(=O)Nc2ccc(CN3C(=O)[C@@]4(O[C@@H](CCn5cc([C@H](O)c6ccccc6)nn5)[C@H]([Si](C)(C)c5ccc(OC)cc5)[C@H]4C)c4ccccc43)cc2)cc1 | 5.6 |
| O=C1c2ccccc2[C@@]2(Cc3ccccc3N(CCN3CCOCC3)C2=O)[C@H](c2ccc(CO)cc2)N1Cc1ccccc1 | -0.273 |
| CC[C@@H]1C=C(C(=O)O)[C@H](c2ccco2)N1S(=O)(=O)c1ccc(C)cc1 | 1.37 |
| O=C1OCCC/C=C\[C@H]2OC34C=CCN(CCN5CCOCC5)C(=O)[C@H]3N(CCCO)C(=O)[C@@H]4C12 (stereo not given in full) | 0.351 |
| COC(=O)[C@@]1(Cc2ccccc2)[C@H]2c3cc(C(=O)N4CCCC4)n(Cc4nc5ccccc5[nH]4)c3C[C@H]2CN1C(=O)c1ccccc1 | 0.541 |
| CC(C)c1ccc(NN2C(C(O)C(c3ccccc3)c3ccccc3)C=CC3C(=O)N(c4ccccc4)C(=O)C32)cc1 (stereo not given) | 1.32 |
| C#CCN(Cc1ccccc1Br)C(/C=C/c1ccccc1)CO (stereo not given) | 2.61 |
| O=C1C2C=CC(C(O)c3c(F)cccc3Cl)N(Nc3ccccc3)C2C(=O)N1c1ccccc1 (stereo not given) | 3.73 |
| NC(=O)[C@@H]1[C@H]2C(=O)O[C@H](c3ccccc3)[C@H](c3ccccc3)N2[C@H](c2ccc(O)cc2)[C@@]12C(=O)Nc1ccc(C#CC3(O)CCCCCC3)cc12 | 0.912 |
| CCOC(=O)C[C@H]1[C@H](OC(=O)Cc2ccc3c(c2)OCO3)[C@@H](NC(=O)c2ccc3ccccc3c2)c2cc(OCCCO)ccc2N1C(=O)c1ccccc1 | 0.522 |
| CN(C)C(=O)[C@]1(Cc2ccccc2N=[N+]=[N-])N=C(c2ccc(OCCCO)cc2)O[C@@H]1c1ccccc1 | 27.5 (active) |
| COC(=O)c1c(CC[C@@H](CO)NC(=O)N[C@@H](C)Cn2cc(C3(O)CCCCC3)nn2)oc(C(C)=O)c1C(=O)OC | -0.319 |
| O=C1C2C=CC(C(O)c3ccc(F)cc3)N(Nc3ccccc3F)C2C(=O)N1c1ccccc1 (stereo not given) | 1.4 |
| O=C(c1ccccc1)N1Cc2ccccc2[C@@H]2OC(c3ccc(OCCCO)cc3)=N[C@]2(Cc2ccccc2)C1=O | 1.35 |
| C=C(COC)/C(=C/C[C@H](OC(=O)c1ccncc1)c1ccc(OCCO)cc1)c1cnc2ccccc2c1 | 3.18 |
| COCCOC(=O)N1C(=O)[C@@]2(c3cc(C#CCNC(N)=O)ccc31)[C@H](C(=O)NC[C@H](O)c1ccccc1)[C@H]1C(=O)O[C@H](c3ccccc3)[C@H](c3ccccc3)N1[C@@H]2c1ccccc1OCCO | 0.35 |
| COc1ccc([C@H]2C[C@H]3C(Br)=C[C@@H]2C(=O)[C@]32CO2)cc1 | 0.581 |
| C=CCOC(=O)[C@@H]1[C@H]2C(=O)O[C@H](c3ccccc3)[C@H](c3ccccc3)N2[C@H](c2ccc(OCCOC(=O)[C@@H]3C[C@@H]4C(=O)N[C@@H](Cc5ccccc5)C(=O)N4[C@@H]3c3ccc(O)cc3)cc2)[C@@]12C(=O)Nc1ccc(I)cc12 | 1.87 |
| O=C1OCC=C[C@H]2OC34C=CCN(c5ccc6ccccc6c5)C(=O)[C@H]3N(CCCCCCO)C(=O)[C@@H]4[C@@H]12 (stereo not given in full) | 0.0422 |
| [N-]=[N+]=Nc1ccccc1C[C@]1(C(N)=O)N=C(c2ccc(OCCCO)cc2)O[C@H]1c1ccccc1 | 3.47 |
| O=C1OCCC/C=C\[C@H]2OC34C=CCN(Cn5nnc6ccccc65)C(=O)[C@H]3N(CCO)C(=O)[C@@H]4C12 (stereo not given in full) | 0.299 |
| COc1cc2c(cc1OC)CN(C(=O)[C@H]1[C@@H]3C(=O)O[C@@H](c4ccccc4)[C@@H](c4ccccc4)N3[C@@H](c3ccc(O)cc3)[C@]13C(=O)Nc1ccc(C#CC4=CCCCC4)cc13)CC2 | 0.445 |
| Cc1ccc(S[C@]2(C(=O)NCC(C)C)CC(=O)N(Cc3cc(C(F)(F)F)cc(C(F)(F)F)c3)[C@@H]2c2ccc(CO)cc2I)cc1 | -0.449 |
| CCCC[C@@H]1C[C@H]1[C@@H](NC(=O)c1ccco1)c1ccc(C(=O)OC)cc1 | 0.501 |
| O=C1O[C@H](c2ccccc2)[C@H](c2ccccc2)N2[C@H]1[C@@H](C(=O)O)[C@]1(C(=O)Nc3ccc(C#CC4=CCCCC4)cc31)[C@H]2c1ccccc1OCCO | -1.36 |
| CC(=O)N1Cc2ccccc2C[C@@]2(COC(c3ccc(OCCCO)cc3)=N2)C1=O | 13.4 (active) |

Test: osmotic lysis modulators in infected erythrocytes, primary screen, PSAC antagonist project, cell-based, P. falciparum Indochina, OD700, 3 h (AID 1156)
Details: higher = more signal, called active from +8 up or from −8 down

| SMILES | z-score |
| --- | --- |
| C[N+](C)(C)CCCCNC(=O)[C@H]1C[C@H]2C(=O)N[C@@H](Cc3ccccc3)C(=O)N2[C@H]1c1ccc(O)cc1 | -0.271 |
| [N-]=[N+]=NCc1ccccc1C[C@]1(C(=O)N2CCOCC2)N=C(c2ccc(OCCCO)cc2)O[C@H]1c1ccccc1N=[N+]=[N-] | 2.34 |
| CC(=O)NCCCC[C@@H]1NC(=O)[C@@H]2C[C@H](C(=O)NCCCCN(C)C)[C@H](c3cccc(OCCO)c3)N2C1=O | -0.0825 |
| COc1ccc(C(O)C2C=CC3C(=O)N(c4ccccc4)C(=O)C3N2Nc2ccc(C(C)C)cc2)cc1OCc1ccccc1 (stereo not given) | -0.167 |
| [N-]=[N+]=Nc1ccccc1[C@H]1OC(c2ccc(OCCCO)cc2)=N[C@@]1(Cc1ccccc1)C(=O)O | 1.65 |
| O=C(NCc1ccccc1)[C@@]1(Cc2ccccc2)N=C(c2ccc(OCCCO)cc2)O[C@H]1c1ccccc1 | 1.5 |
| CCOC1=C2C(CN(S(=O)(=O)c3ccc(C)cc3)C2c2ccc(C)cc2)C2C(=O)N(c3ccccc3)C(=O)C2C1 (stereo not given) | 0.398 |
| CCOC(=O)C[C@H]1[C@H](OC(=O)c2ccc(C(=O)c3ccccc3)cc2)[C@@H](NC(=O)c2ccc(-c3ccccc3)cc2)c2cc(OCCCO)ccc2N1C(=O)c1ccccc1 | -0.559 |
| COCCOC(=O)N1C(=O)[C@@]2(c3cc(C#Cc4ccc(OC)cc4)ccc31)[C@H](c1ccc(O)cc1)N1[C@H](c3ccccc3)[C@H](c3ccccc3)OC(=O)[C@H]1[C@@H]2C(=O)NC[C@H](O)c1ccccc1 | 0.38 |
| COc1ccc(C(=O)O[C@H]2CC[C@]3(C)C4=C(CCC3C2(C)C)[C@]2(C)CC[C@H]([C@H](C)CCCC(C)C)[C@@]2(C)CC4)cc1 (stereo not given in full) | -0.246 |
| COc1ccc(C(=O)Nc2ccc(CN3C(=O)[C@@]4(O[C@@H](CCn5cc([C@H](O)c6ccccc6)nn5)[C@H]([Si](C)(C)c5ccc(OC)cc5)[C@H]4C)c4ccccc43)cc2)cc1 | 2.08 |
| O=C1c2ccccc2[C@@]2(Cc3ccccc3N(CCN3CCOCC3)C2=O)[C@H](c2ccc(CO)cc2)N1Cc1ccccc1 | -0.378 |
| CC[C@@H]1C=C(C(=O)O)[C@H](c2ccco2)N1S(=O)(=O)c1ccc(C)cc1 | -0.0701 |
| O=C1OCCC/C=C\[C@H]2OC34C=CCN(CCN5CCOCC5)C(=O)[C@H]3N(CCCO)C(=O)[C@@H]4C12 (stereo not given in full) | -0.893 |
| COC(=O)[C@@]1(Cc2ccccc2)[C@H]2c3cc(C(=O)N4CCCC4)n(Cc4nc5ccccc5[nH]4)c3C[C@H]2CN1C(=O)c1ccccc1 | 2.65 |
| CC(C)c1ccc(NN2C(C(O)C(c3ccccc3)c3ccccc3)C=CC3C(=O)N(c4ccccc4)C(=O)C32)cc1 (stereo not given) | 0.771 |
| C#CCN(Cc1ccccc1Br)C(/C=C/c1ccccc1)CO (stereo not given) | -1.31 |
| O=C1C2C=CC(C(O)c3c(F)cccc3Cl)N(Nc3ccccc3)C2C(=O)N1c1ccccc1 (stereo not given) | 0.419 |
| NC(=O)[C@@H]1[C@H]2C(=O)O[C@H](c3ccccc3)[C@H](c3ccccc3)N2[C@H](c2ccc(O)cc2)[C@@]12C(=O)Nc1ccc(C#CC3(O)CCCCCC3)cc12 | 0.904 |
| CCOC(=O)C[C@H]1[C@H](OC(=O)Cc2ccc3c(c2)OCO3)[C@@H](NC(=O)c2ccc3ccccc3c2)c2cc(OCCCO)ccc2N1C(=O)c1ccccc1 | -0.552 |
| CN(C)C(=O)[C@]1(Cc2ccccc2N=[N+]=[N-])N=C(c2ccc(OCCCO)cc2)O[C@@H]1c1ccccc1 | 2.4 |
| COC(=O)c1c(CC[C@@H](CO)NC(=O)N[C@@H](C)Cn2cc(C3(O)CCCCC3)nn2)oc(C(C)=O)c1C(=O)OC | 1.01 |
| O=C1C2C=CC(C(O)c3ccc(F)cc3)N(Nc3ccccc3F)C2C(=O)N1c1ccccc1 (stereo not given) | -0.196 |
| O=C(c1ccccc1)N1Cc2ccccc2[C@@H]2OC(c3ccc(OCCCO)cc3)=N[C@]2(Cc2ccccc2)C1=O | 1.25 |
| C=C(COC)/C(=C/C[C@H](OC(=O)c1ccncc1)c1ccc(OCCO)cc1)c1cnc2ccccc2c1 | 1.47 |
| COCCOC(=O)N1C(=O)[C@@]2(c3cc(C#CCNC(N)=O)ccc31)[C@H](C(=O)NC[C@H](O)c1ccccc1)[C@H]1C(=O)O[C@H](c3ccccc3)[C@H](c3ccccc3)N1[C@@H]2c1ccccc1OCCO | 0.927 |
| COc1ccc([C@H]2C[C@H]3C(Br)=C[C@@H]2C(=O)[C@]32CO2)cc1 | 1.23 |
| C=CCOC(=O)[C@@H]1[C@H]2C(=O)O[C@H](c3ccccc3)[C@H](c3ccccc3)N2[C@H](c2ccc(OCCOC(=O)[C@@H]3C[C@@H]4C(=O)N[C@@H](Cc5ccccc5)C(=O)N4[C@@H]3c3ccc(O)cc3)cc2)[C@@]12C(=O)Nc1ccc(I)cc12 | 5.01 |
